Measurements taken from PubChem BioAssay (Tox21).
Inconclusive results are not listed. A call without a number means that no potency is given here. Active and inactive are the calls of the source. Unless noted, the call rests on the fitted dose curve; in most records, active means well fitted curve in the direction sought with a large enough effect in the repeat runs; inconclusive means weak or mixed curves; inactive means no such curve, though single readings can be large; an effect the other way counts as inactive or inconclusive.

What was measured:
[1] = qHTS assay to identify small molecule antagonists of the thyroid receptor (TR) signaling pathway - cell viability counter screen (AID 743064); further: nearly all actives have a fitted effect of over 50% in size; further: potency means the concentration at half of the fitted maximal effect
In short: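 Counter screen for cytotoxicity: compound plus T3 (1 nM final) on GH3.TRE-Luc cells, 23.5 h at 37 °C, then fluorescence viability readout with CellTiter-Fluor.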

[2] = qHTS assay to identify small molecule antagonists of the thyroid receptor (TR) signaling pathway (AID 743065); further: nearly all actives have a fitted effect of over 55% in size; further: potency means the concentration at half of the fitted maximal effect
In short: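 GH3.TRE-Luc rat pituitary cells (two TREs driving luciferase) were dosed with compound, then stimulated with 1 nM T3 (final) for 23.5 h at 37 C. ONE-Glo luminescence was the read-out, with CellTiter-Fluor fluorescence as the cytotoxicity counter-screen.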

[3] = target: Estrogen receptor (Homo sapiens) (UniProt P03372); assay: qHTS assay to identify small molecule antagonists of the estrogen receptor alpha (ER-alpha) signaling pathway (AID 743069; active means well fitted curve in the direction sought with a large enough effect in the signal ratio in the repeat runs, not every such curve was filed as active; the % refers to the signal ratio)
In short: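 Beta-lactamase FRET fluorescence is read after 2 hr at room temperature with LiveBLAzer B/G substrate. Before that, ER-alpha-bla HEK293 cells sit 4 hr after plating, then receive compound plus 17beta-estradiol and incubate 18 hr at 37C.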

[4] = qHTS assay to identify small molecule antagonists of the estrogen receptor alpha (ER-alpha) signaling pathway - cell viability counter screen (AID 743074; calls by dose curve;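 further: HEK293 cells carrying ER-alpha-UAS-bla reporter stimulated with 17beta-estradiol; nearly all actives have a fitted effect of over 45% in size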)
[5] = target: Estrogen receptor (Homo sapiens) (UniProt P03372); assay: qHTS assay to identify small molecule agonists of the estrogen receptor alpha (ER-alpha) signaling pathway (AID 743075; calls by dose curve;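 further: HEK293 GripTite cells with ER-alpha and UAS-driven beta-lactamase reporter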)
[6] = qHTS assay to identify small molecule antagonists of the estrogen receptor alpha (ER-alpha) signaling pathway using the BG1 cell line - cell viability counter screen (AID 743081);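 further: compound given together with 17beta-estradiol as the ER stimulus; nearly all actives have a fitted effect of over 45% in size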; further: potency means the concentration at half of the fitted maximal effect
[7] = target: Aromatase (Homo sapiens) (UniProt P11511); assay: qHTS assay to identify aromatase inhibitors (AID 743083); further: nearly all actives have a fitted effect of over 55% in size; further: potency means the concentration at half of the fitted maximal effect
[8] = qHTS assay to identify aromatase inhibitors - cell viability counter screen (AID 743084);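 further: cells stimulated with testosterone during compound exposure; nearly all actives have a fitted effect of over 55% in size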; further: potency means the concentration at half of the fitted maximal effect
[9] = target: Peroxisome proliferator-activated receptor gamma (Homo sapiens) (UniProt P37231); assay: qHTS assay to identify small molecule agonists of the peroxisome proliferator-activated receptor gamma (PPARg) signaling pathway (AID 743094; active means well fitted activation curve with a large enough effect in the signal ratio in the repeat runs, not every such curve was filed as active; the % refers to the signal ratio)
In short: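 Cell-based bla reporter, HEK293H background, PPARg-driven UAS. Pre-incubation 5 h, 37C, 5% CO2. Compound 17 h, 37C. Substrate 1 h RT; fluorescence.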

[10] = target: Peroxisome proliferator-activated receptor gamma (Homo sapiens) (UniProt P37231); assay: qHTS assay to identify small molecule antagonists of the peroxisome proliferator-activated receptor gamma (PPARg) signaling pathway (AID 743191; calls by dose curve; further: nearly all actives have a fitted effect of over 30% in size; further: potency means the concentration at half of the fitted maximal effect)
In short: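 GeneBLAzer PPARg UAS-bla HEK293H cells, 5 h post-plating, exposed to compounds 17 h at 37C. LiveBLAzer B/G FRET substrate added for 1 h at room temperature; beta-lactamase reporter read by fluorescence intensity.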

[11] = qHTS assay to identify small molecule antagonists of the peroxisome proliferator-activated receptor gamma (PPARg) signaling pathway - cell viability counter screen (AID 743194); further: nearly all actives have a fitted effect of over 55% in size
In short: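 Cytotoxicity counter screen in PPARg-bla HEK293H cells, same wells as reporter assay. Compounds plus 50 nM rosiglitazone (final) for 17 h at 37 C, then viability read by CellTiter-Glo luminescence.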

[12] = qHTS assay for small molecule agonists of the antioxidant response element (ARE) signaling pathway (AID 743202; active means well fitted activation curve with a large enough effect in the signal ratio in the repeat runs, not every such curve was filed as active; the % refers to the signal ratio; further: potency means the concentration at half of the fitted maximal effect)
In short: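 HepG2 ARE-bla reporter line, 2,000 cells/well; 5 h preincubation 37 C/5% CO2; compound (DMSO) 16 h 37 C; B/G FRET substrate 2 h RT; fluorescence intensity.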

[13] = qHTS assay for small molecule activators of the heat shock response signaling pathway - cell viability counter screen (AID 743209); further: nearly all actives have a fitted effect of over 50% in size
In short: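 Same-well multiplex: after 2.5 h room-temperature incubation with LiveBLAzer B/G substrate and fluorescence reading, CellTiter-Glo reagent was added to HSE-bla HeLa cells that had received compound for 5 h at 37 C; luminescence read after 30 min.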

[14] = qHTS assay for small molecule activators of the heat shock response signaling pathway (AID 743210; active means well fitted activation curve with a large enough effect in the signal ratio in the repeat runs, with a control signal flat, not every such curve was filed as active; the % refers to the signal ratio;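 further: HeLa cells with beta-lactamase reporter driven by heat shock elements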)
In short: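 Beta-lactamase reporter read-out: FRET substrate fluorescence after 2.5 h at RT, following 5 h compound treatment at 37 C of HeLa cells carrying HSE-driven bla reporter; quantitative HTS format.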

[15] = target: Estrogen receptor (Homo sapiens) (UniProt P03372); assay: qHTS assay to identify small molecule agonists of the estrogen receptor alpha (ER-alpha) signaling pathway using the BG1 cell line (AID 743079); details: BG1Luc4E2 cells, ERE-luciferase agonist, 22 h; activation: at 70.3 µM (top of the series); further: nearly all actives have a fitted effect of over 20% in size
[16] = qHTS assay to identify small molecule antagonists of the estrogen receptor alpha (ER-alpha) signaling pathway using the BG1 cell line (AID 743080; calls by dose curve;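 further: BG1 cells stimulated with 17beta-estradiol alongside compound; nearly all actives have a fitted effect of over 25% in size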)
In short: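 Luminescence from a 4×ERE-luciferase reporter in BG1-Luc-4E2 cells served as read-out. Cells, pre-cultured 5 days in stripped-serum phenol-red-free medium, were exposed to compound with 17beta-estradiol co-stimulation for 21.5 h at 37 C.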

[17] = target: Aryl hydrocarbon receptor (Homo sapiens) (UniProt P35869); assay: qHTS assay to identify small molecule that activate the aryl hydrocarbon receptor (AhR) signaling pathway (AID 743085); further: nearly all actives have a fitted effect of over 15% in size; further: potency means the concentration at half of the fitted maximal effect;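 on activation: HG2L7.5c1 human HepG2 liver cells with stably integrated DRE-driven firefly reporter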
In short: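 Measured in HG2L7.5c1 cells: CellTiter-Fluor signal (30 min incubation, 37C) for viability, then luciferase luminescence (30 min, room temperature). Compound contact time was 24 h at 37C, following a 5 h pre-incubation.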

[18] = qHTS assay for small molecule agonists of the antioxidant response element (ARE) signaling pathway - cell viability counter screen (AID 743203; calls by dose curve; further: nearly all actives have a fitted effect of over 55% in size)
In short: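 Measured in the same wells as the beta-lactamase ARE reporter, this read-out is CellTiter-Glo luminescence from HepG2 ARE-bla cells given compounds for 16 hrs.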

[19] = qHTS assay to identify small molecule that activate the aryl hydrocarbon receptor (AhR) signaling pathway - cell viability counter screen (AID 743086); further: nearly all actives have a fitted effect of over 45% in size; further: potency means the concentration at half of the fitted maximal effect
In short: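 HepG2-AhR-luc (HG2L7.5c1) cells, 4000/well, treated 24 h at 37 C with compound; viability measured as CellTiter-Fluor fluorescence after 30 min in the same wells as the luciferase read.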

[20] = test system: thyroid hormone receptor (rat, GH3 cells); assay: qHTS assay to identify small molecule agonists of the thyroid receptor (TR) signaling pathway (AID 743066; calls by dose curve)

Sequence of Peroxisome proliferator-activated receptor gamma (Homo sapiens) (P37231 whole entry, looked up): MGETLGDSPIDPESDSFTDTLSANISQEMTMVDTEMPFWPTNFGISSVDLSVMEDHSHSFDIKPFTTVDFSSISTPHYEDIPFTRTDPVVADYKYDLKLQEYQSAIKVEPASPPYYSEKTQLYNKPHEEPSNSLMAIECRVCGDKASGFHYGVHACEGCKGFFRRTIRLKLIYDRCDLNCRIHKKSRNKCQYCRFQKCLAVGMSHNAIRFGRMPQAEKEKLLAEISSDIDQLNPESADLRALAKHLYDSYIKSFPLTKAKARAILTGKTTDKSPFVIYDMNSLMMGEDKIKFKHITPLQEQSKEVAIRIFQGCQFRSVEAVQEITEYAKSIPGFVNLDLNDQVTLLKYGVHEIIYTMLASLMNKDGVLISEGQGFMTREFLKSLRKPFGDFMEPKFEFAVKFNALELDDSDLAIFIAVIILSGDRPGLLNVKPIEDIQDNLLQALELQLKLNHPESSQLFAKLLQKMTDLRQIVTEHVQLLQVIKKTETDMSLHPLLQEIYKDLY
Sequence of Estrogen receptor (Homo sapiens) (P03372 whole entry, looked up): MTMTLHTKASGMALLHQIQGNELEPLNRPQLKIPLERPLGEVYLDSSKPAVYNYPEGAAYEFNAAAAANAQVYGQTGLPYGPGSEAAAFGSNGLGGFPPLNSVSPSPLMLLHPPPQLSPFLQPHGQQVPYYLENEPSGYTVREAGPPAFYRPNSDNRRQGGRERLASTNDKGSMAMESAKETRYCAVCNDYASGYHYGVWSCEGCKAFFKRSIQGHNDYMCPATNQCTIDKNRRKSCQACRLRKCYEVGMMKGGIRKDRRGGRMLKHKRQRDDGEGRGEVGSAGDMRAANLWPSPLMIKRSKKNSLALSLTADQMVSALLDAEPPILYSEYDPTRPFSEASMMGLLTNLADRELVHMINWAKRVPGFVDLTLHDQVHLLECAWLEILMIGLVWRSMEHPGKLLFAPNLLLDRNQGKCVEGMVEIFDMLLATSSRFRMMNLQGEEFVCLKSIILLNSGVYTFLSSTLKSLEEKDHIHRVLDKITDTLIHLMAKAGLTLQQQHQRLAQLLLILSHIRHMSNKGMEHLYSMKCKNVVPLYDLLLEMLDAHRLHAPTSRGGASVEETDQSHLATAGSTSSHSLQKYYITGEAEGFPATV
Sequence of Aryl hydrocarbon receptor (Homo sapiens) (P35869 whole entry, looked up): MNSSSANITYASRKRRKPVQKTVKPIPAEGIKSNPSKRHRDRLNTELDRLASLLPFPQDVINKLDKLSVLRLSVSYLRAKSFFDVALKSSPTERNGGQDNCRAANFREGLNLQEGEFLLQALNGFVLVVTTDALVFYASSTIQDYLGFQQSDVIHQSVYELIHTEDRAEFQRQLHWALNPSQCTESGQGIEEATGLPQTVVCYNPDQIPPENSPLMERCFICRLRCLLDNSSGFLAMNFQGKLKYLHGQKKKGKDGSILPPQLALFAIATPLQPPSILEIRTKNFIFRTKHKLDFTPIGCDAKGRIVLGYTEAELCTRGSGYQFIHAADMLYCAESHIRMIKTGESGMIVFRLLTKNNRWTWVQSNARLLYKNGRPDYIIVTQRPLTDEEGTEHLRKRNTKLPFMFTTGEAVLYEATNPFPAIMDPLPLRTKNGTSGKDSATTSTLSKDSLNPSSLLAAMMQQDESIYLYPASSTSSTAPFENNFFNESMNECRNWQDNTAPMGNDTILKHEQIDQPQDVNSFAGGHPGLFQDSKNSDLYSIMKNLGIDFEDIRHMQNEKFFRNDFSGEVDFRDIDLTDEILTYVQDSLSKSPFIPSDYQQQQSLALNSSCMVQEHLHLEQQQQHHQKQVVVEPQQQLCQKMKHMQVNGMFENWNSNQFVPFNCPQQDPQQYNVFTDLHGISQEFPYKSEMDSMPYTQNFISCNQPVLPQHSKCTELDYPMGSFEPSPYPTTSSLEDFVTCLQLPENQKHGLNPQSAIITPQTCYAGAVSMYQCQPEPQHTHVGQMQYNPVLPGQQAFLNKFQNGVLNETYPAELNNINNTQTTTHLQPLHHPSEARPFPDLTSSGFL
Sequence of Aromatase (Homo sapiens) (P11511 whole entry, looked up): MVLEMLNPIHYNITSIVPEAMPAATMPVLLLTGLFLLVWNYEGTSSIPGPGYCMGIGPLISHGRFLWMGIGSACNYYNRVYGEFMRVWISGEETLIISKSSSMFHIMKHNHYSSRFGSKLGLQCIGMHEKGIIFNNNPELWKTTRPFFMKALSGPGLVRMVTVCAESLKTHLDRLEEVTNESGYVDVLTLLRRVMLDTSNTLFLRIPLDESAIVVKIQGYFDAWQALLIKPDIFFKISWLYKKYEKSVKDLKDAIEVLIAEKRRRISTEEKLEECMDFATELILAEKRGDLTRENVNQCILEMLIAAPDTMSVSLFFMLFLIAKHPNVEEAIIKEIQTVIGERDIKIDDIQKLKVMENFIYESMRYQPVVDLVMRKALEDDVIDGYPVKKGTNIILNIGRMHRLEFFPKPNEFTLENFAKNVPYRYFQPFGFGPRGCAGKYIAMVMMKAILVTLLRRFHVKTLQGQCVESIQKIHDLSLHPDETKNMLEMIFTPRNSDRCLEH

Row | Compound | Potency [1] | Potency [2] | Potency [3] | Potency [4] | Potency [5] | Potency [6] | Potency [7] | Potency [8] | Potency [9] | Potency [10] | Potency [11] | Potency [12] | Potency [13] | Potency [14] | Potency [15] | Potency [16] | Potency [17] | Potency [18] | Potency [19] | outcome [20]
1 | NC(=O)N(O)[C@@H]1COc2cc(OCc3ccccc3)ccc21 | inactive | 61.1 µM (active) | inactive | inactive | inactive | inactive | inactive | inactive | inactive | inactive | inactive | inactive | inactive | inactive | – | – | – | – | – | –
2 | CN(C)CCOC1=Cc2ccccc2Sc2ccc(Cl)cc21 | 10.6 µM (active) | 9.44 µM (active) | inactive | – | inactive | inactive | – | – | – | – | inactive | inactive | inactive | inactive | inactive | inactive | inactive | inactive | – | –
3 | CCCCOC(=O)CCS | inactive | inactive | inactive | inactive | inactive | inactive | – | inactive | inactive | – | inactive | inactive | inactive | inactive | – | – | inactive | inactive | inactive | –
4 | COc1cc2c(N3CCN(C(=O)Nc4ccc(OC(C)C)cc4)CC3)ncnc2cc1OCCCN1CCCCC1 | 11.9 µM (active) | 13.3 µM (active) | inactive | inactive | – | – | inactive | inactive | inactive | inactive | – | – | inactive | inactive | inactive | inactive | – | – | 23.7 µM (active) | –
5 | CSc1ccc(Oc2ccc(S(N)(=O)=O)cc2CN(C)C)cc1C | 54.5 µM (active) | 27.3 µM (active) | – | – | inactive | inactive | – | inactive | inactive | – | – | – | inactive | inactive | – | – | inactive | inactive | inactive | –
6 | CCC(C)(O)CCC=C(C)C (centres undefined) | – | inactive | inactive | inactive | inactive | inactive | inactive | inactive | inactive | inactive | – | inactive | – | inactive | – | inactive | inactive | inactive | inactive | inactive
7 | O=C(CCCN1CCC(O)(c2ccc(Br)cc2)CC1)c1ccc(F)cc1 | – | 10.1 µM (active) | inactive | inactive | inactive | inactive | inactive | inactive | inactive | – | inactive | – | – | inactive | inactive | inactive | – | – | inactive | inactive
8 | O=C(CCC1CCN(Cc2ccccc2)CC1)c1ccc2c(c1)NCCCC2 | – | 11.9 µM (active) | inactive | – | inactive | – | – | – | inactive | inactive | inactive | 23.7 µM (active) | inactive | inactive | – | – | 23.7 µM (active) | inactive | – | inactive
9 | O=C(OCCOCCO)c1ccccc1Nc1cccc(C(F)(F)F)c1 | – | inactive | inactive | inactive | inactive | inactive | inactive | inactive | inactive | – | inactive | – | inactive | inactive | inactive | inactive | – | inactive | – | inactive
10 | CC1(C)C2=CCCC(C)(C)[C@]23CC[C@H]1C3 | inactive | – | – | inactive | – | inactive | – | inactive | inactive | inactive | inactive | – | inactive | inactive | – | – | – | inactive | inactive | inactive
11 | c1ccc(COCc2ccccc2)cc1 | – | inactive | inactive | inactive | inactive | inactive | inactive | inactive | inactive | inactive | inactive | inactive | inactive | inactive | inactive | inactive | – | – | inactive | inactive
12 | Nc1ccc(C(=O)OCCCOC(=O)c2ccc(N)cc2)cc1 | inactive | – | – | inactive | inactive | inactive | 30.6 µM (active) | inactive | inactive | 43.6 µM (active) | – | – | inactive | inactive | – | inactive | – | inactive | inactive | inactive
13 | CCCC1C(CC)=CC(CC)=CN1c1ccccc1 (centres undefined) | inactive | – | – | inactive | – | – | inactive | inactive | inactive | inactive | inactive | 54.5 µM (active) | inactive | inactive | – | – | – | inactive | inactive | inactive
14 | CC(C)CCCCCCOC(=O)CCCCC(=O)OCCCCCCC(C)C | – | inactive | inactive | inactive | inactive | inactive | inactive | inactive | inactive | inactive | inactive | – | – | inactive | inactive | inactive | – | – | inactive | inactive
15 | Cc1cc(O)c2c(O)c3c(O)cccc3cc2c1 | inactive | – | – | inactive | – | inactive | inactive | inactive | – | – | inactive | 11.9 µM (active) | inactive | inactive | – | – | 2.66 µM (active) | inactive | inactive | inactive
16 | C/C=C/C=C/CCCCCCCO | – | 61.1 µM (active) | inactive | inactive | inactive | inactive | inactive | – | inactive | – | inactive | – | – | – | inactive | inactive | inactive | inactive | inactive | inactive
17 | Cc1cc(S(=O)(=O)O)ccc1N=Nc1c(O)ccc2ccccc12 | 17.2 µM (active) | – | – | inactive | – | 30.6 µM (active) | inactive | 27.3 µM (active) | inactive | inactive | inactive | inactive | – | inactive | – | – | – | inactive | 24.3 µM (active) | inactive
